Assay results as given in the supplement of paper PMC10849652.
The full data set covers some 8,800 targets. This sample favours those with a hit. About 0.5% of all pairs of compound and target were hits.

How the values were obtained:
Assay in all cases: log2 fold change, soluble protein after heating vs DMSO (PISA); higher = thermal stabilisation; K562 lysate, 10 uM; active = over 0.2 and 3.5 SD of the protein, either way, in both replicates (recomputed)
erlotinib = compound: C#Cc1cccc(Nc2ncnc3cc(OCCOC)c(OCCOC)cc23)c1 [erlotinib]
In short: (§1)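 A 30 min treatment with 10 μM compound was applied to crude K562 extract at 1 mg/mL protein in PBS pH 7.4 with 1 mM MgCl2. Heating for 3 min spanned 48°C-58°C, after which aliquots were pooled, adjusted to 0.5% NP-40 at 4°C and spun at 21,000xg for 90 min. TMTpro 16plex LC-MS/MS of the supernatant, with channel sums equalised, gave values recorded as log-two fold change in thermal stability against solvent controls, from duplicates.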

[1] = compound: C/C(=N\NC(=O)C1=CC(=CC=C1)S(=O)(=O)N2CCOCC2)/C3=C(C=CC(=C3)Cl)O
In short: as §1

[2] = compound: C1=CC(=CC=C1C2=NC3=C(N2)C=C(C=C3)C(=O)N)OC4=CC=C(C=C4)Cl
In short: as §1

[3] = compound: C1=CC2=C(C=CC(=C2)/C=C\3/C(=O)NC(=NCC4=CC=CS4)S3)N=C1
In short: as §1

[4] = compound: C1=CC2=NC=CN=C2C=C1/C=C/3\C(=O)NC(=O)S3
In short: as §1

[5] = compound: C1=CC=C(C=C1)C2=NC(=C(N2)C3=CC=NC=C3)C4=CC(=C(C=C4)Cl)O
In short: as §1

[6] = compound: C1=CC=C2C(=C1)C3=NNC4=CC=CC(=C43)C2=O
In short: as §1

[7] = compound: C1CCN(C1)C(=O)NC2=CC=CC(=C2)NC3=NC=C(C(=N3)NCCC4=CN=CN4)Br
In short: as §1

[8] = compound: C1CN(CCC1(CC2=CC=C(C=C2)Cl)N)C3=NC=NC4=C3C=CN4
In short: as §1

IRAK-1-4 Inhibitor I = compound: C1COCCN1CCN2C3=CC=CC=C3N=C2NC(=O)C4=CC(=CC=C4)[N+](=O)[O-] [IRAK-1-4 Inhibitor I]
In short: as §1

ibrutinib = compound: C=CC(=O)N1CCC[C@@H](n2nc(-c3ccc(Oc4ccccc4)cc3)c3c(N)ncnc32)C1 [ibrutinib]
In short: as §1

[9] = compound: CC(=O)c1cnc2ccc(-c3cc(Cl)c(O)c(Cl)c3)nc2c1N[C@H]1CC[C@H](CN(C)C)CC1
In short: as §1

ralimetinib = compound: CC(C)(C)Cn1c(N)nc2ccc(-c3[nH]c(C(C)(C)C)nc3-c3ccc(F)cc3)nc21 [ralimetinib]
In short: as §1

[10] = compound: CC(C)(O)CC(=O)NCCn1ccc2ncnc(Nc3ccc(Oc4cccc(C(F)(F)F)c4)c(Cl)c3)c21
In short: as §1

[11] = compound: CC(C)C1=C2N=C(C=C(N2N=C1)NCC3=CC=CC=C3)NCCCCCCN
In short: as §1

[12] = compound: CC1=C(C(CC(=O)N1)C2=CC=C(C=C2)C(F)(F)F)C(=O)NC3=C(C=C4C(=C3)C=NN4)F
In short: as §1

[13] = compound: CC1=C(C2=C(C=C1)C(=O)C3=CC=CC=C3N2CCCN)C
In short: as §1

[14] = compound: CC1=C(C=C(C=C1)NC(=O)C2=CC(=CC=C2)C(C)(C)C#N)NC3=CC4=C(C=C3)N=CN(C4=O)C
In short: as §1

[15] = compound: CC1=C(C=C(C=C1)NC(=O)C2=CC(=CC=C2)N(C)C)NC(=O)C3=CC=C(C=C3)O
In short: as §1

[16] = compound: CC1=CC=C(C=C1)SC2=C3C=C(SC3=CN=C2)C(=O)N
In short: as §1

Measured: log2 fold change

SRRT (UniProt Q9BXP5)
Chain of UniProt Q9BXP5 (Q9BXP5 whole entry, looked up): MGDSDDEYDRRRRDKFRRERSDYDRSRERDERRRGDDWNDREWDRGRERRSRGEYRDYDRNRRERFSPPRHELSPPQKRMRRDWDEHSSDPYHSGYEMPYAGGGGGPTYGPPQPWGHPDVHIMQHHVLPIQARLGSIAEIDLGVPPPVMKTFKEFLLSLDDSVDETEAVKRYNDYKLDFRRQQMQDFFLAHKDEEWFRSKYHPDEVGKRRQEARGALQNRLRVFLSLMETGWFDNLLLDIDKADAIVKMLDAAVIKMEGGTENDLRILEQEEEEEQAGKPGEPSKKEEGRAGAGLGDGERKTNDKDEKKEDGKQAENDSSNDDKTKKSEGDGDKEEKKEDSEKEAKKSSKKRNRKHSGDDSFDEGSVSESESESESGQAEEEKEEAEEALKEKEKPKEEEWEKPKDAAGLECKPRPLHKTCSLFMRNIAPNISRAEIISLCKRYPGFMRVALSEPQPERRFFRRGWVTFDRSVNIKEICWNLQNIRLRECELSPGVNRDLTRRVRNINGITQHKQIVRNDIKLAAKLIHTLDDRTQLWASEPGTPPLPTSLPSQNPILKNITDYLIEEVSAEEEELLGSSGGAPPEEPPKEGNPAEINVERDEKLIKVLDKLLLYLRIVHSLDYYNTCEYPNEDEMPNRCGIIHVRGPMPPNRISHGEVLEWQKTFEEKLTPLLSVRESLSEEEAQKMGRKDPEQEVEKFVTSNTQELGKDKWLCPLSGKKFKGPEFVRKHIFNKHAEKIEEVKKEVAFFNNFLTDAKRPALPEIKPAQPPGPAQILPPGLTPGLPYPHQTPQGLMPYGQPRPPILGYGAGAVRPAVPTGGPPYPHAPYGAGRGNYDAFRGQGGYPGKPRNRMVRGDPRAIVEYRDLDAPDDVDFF
inactive: erlotinib 0.039 | [1] 0.023 | [2] -0.005 | [3] 0.041 | [4] 0.004 | [5] 0.022 | [6] -0.03 | [7] -0.005 | [8] -0.011 | IRAK-1-4 Inhibitor I 0.004 | ibrutinib 0.013 | [9] 0 | ralimetinib 0.026 | [10] 0.006 | [11] -0.01 | [12] -0.024 | [13] -0.012 | [14] -0.008 | [15] 0.043 | [16] -0.001

SNX6, A0A0A0MRI2
inactive: erlotinib 0.012 | [1] 0.056 | [2] -0.029 | [3] 0.04 | [4] -0.028 | [5] 0.013 | [6] -0.073 | [7] 0.024 | [8] -0.047 | IRAK-1-4 Inhibitor I -0.013 | ibrutinib -0.034 | [9] 0 | ralimetinib -0.005 | [10] -0.03 | [11] -0.011 | [12] -0.032 | [13] -0.001 | [14] 0.018 | [15] 0.039 | [16] -0.004

SH3BP2 isoform 4 (UniProt P78314)
Chain of UniProt P78314 (P78314 whole entry, looked up): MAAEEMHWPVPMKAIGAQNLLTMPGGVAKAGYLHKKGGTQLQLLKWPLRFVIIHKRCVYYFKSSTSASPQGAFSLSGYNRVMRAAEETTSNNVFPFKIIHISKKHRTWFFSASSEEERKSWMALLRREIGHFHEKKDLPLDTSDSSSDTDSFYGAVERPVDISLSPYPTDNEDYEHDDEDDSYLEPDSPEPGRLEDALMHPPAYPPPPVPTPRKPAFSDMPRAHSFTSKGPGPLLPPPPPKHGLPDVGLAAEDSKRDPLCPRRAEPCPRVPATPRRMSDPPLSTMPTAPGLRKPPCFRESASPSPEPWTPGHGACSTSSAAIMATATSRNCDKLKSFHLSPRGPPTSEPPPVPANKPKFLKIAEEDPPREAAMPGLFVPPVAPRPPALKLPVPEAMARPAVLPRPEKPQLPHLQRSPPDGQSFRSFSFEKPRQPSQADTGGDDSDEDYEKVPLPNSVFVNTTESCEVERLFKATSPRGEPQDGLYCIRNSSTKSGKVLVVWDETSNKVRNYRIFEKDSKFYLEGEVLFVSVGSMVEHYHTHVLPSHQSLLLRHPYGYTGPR
inactive: erlotinib -0.037 | [1] 0.213 | [2] 0.001 | [3] 0.044 | [4] -0.103 | [5] 0.088 | [6] -0.073 | IRAK-1-4 Inhibitor I 0.03 | ibrutinib 0.096 | [9] -0.084 | ralimetinib 0.07 | [10] 0.137 | [11] -0.004 | [13] -0.297 | [14] 0.03 | [15] -0.126 | [16] 0.073

SRSF9 (UniProt Q13242)
Chain of UniProt Q13242 (Q13242 whole entry, looked up): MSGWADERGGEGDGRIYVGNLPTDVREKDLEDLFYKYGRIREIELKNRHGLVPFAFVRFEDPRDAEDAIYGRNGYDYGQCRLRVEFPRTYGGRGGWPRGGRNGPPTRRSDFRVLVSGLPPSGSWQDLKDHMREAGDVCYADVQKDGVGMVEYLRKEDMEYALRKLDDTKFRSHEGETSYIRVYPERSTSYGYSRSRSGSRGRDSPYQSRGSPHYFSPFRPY
active: [1] 0.263
inactive: erlotinib 0.027 | [2] 0.007 | [3] 0.077 | [4] 0.052 | [5] -0.01 | [6] 0.097 | [7] 0.072 | [8] 0.007 | IRAK-1-4 Inhibitor I 0.012 | ibrutinib -0.009 | [9] -0.009 | ralimetinib 0.001 | [10] -0.031 | [11] -0.031 | [12] -0.019 | [13] -0.089 | [14] 0.047 | [15] -0.028 | [16] -0.007

STK11IP (UniProt Q8N1F8)
inactive: erlotinib 0.015 | [1] 0.008 | [2] -0.002 | [3] -0.071 | [4] 0.007 | [5] -0.007 | [6] 0.025 | [7] -0.029 | [8] 0.033 | IRAK-1-4 Inhibitor I 0.053 | ibrutinib -0.016 | [9] -0.024 | ralimetinib 0.044 | [10] -0.055 | [11] 0 | [12] 0.046 | [13] 0.024 | [14] -0.009 | [15] 0 | [16] 0.015

SLC25A36 (UniProt Q96CQ1)
Chain of UniProt Q96CQ1 (Q96CQ1 whole entry, looked up): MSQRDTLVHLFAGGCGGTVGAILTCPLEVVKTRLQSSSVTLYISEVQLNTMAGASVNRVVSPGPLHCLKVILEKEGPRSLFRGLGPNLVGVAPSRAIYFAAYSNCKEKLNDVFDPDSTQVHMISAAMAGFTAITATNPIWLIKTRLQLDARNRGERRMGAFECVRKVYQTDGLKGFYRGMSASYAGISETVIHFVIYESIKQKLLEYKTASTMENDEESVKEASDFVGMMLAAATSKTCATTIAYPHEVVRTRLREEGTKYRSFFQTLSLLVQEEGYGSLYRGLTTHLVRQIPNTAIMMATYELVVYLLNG
inactive: erlotinib -0.021 | [1] 0.024 | [2] 0.08 | [3] -0.129 | [5] 0.041 | [6] 0.027 | [7] -0.027 | [8] -0.026 | IRAK-1-4 Inhibitor I 0.038 | [9] -0.012 | ralimetinib 0.142 | [10] -0.048 | [11] 0.1 | [12] 0.044 | [13] -0.16 | [14] 0.011 | [15] 0.027 | [16] 0.013

TAF6L (UniProt Q9Y6J9)
inactive: erlotinib -0.013 | [1] 0.174 | [2] -0.077 | [3] 0.005 | [4] 0.025 | [5] 0.055 | [6] 0.055 | [7] 0.022 | [8] -0.104 | IRAK-1-4 Inhibitor I 0.051 | ibrutinib 0.072 | [9] 0.046 | ralimetinib 0.042 | [10] -0.078 | [11] 0.01 | [12] -0.041 | [13] -0.006 | [14] -0.027 | [15] 0.027 | [16] -0.009

SMTN isoform 6 (UniProt P53814)
inactive: erlotinib -0.033 | [1] 0.081 | [2] -0.01 | [3] 0.035 | [4] 0.006 | [5] 0.021 | [6] 0.005 | [7] -0.018 | [8] 0.015 | IRAK-1-4 Inhibitor I 0.058 | ibrutinib -0.03 | [9] -0.072 | ralimetinib -0.02 | [10] -0.004 | [11] -0.009 | [12] 0.074 | [13] -0.013 | [14] 0.054 | [15] 0.05 | [16] 0.135

SRP54 (UniProt P61011)
Chain of UniProt P61011 (P61011 whole entry, looked up): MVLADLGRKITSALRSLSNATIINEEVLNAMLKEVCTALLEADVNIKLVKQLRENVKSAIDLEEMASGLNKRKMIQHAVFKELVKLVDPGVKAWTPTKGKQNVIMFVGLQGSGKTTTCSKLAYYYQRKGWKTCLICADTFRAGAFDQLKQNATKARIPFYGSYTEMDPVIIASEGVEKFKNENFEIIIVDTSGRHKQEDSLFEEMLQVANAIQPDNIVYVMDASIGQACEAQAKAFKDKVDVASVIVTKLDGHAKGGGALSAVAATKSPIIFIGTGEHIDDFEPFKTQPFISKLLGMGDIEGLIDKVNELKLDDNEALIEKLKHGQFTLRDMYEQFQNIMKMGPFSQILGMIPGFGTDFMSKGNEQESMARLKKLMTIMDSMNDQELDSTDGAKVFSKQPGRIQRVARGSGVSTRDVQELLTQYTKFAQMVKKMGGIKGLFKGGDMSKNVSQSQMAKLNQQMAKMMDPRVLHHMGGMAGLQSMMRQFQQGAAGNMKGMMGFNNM
inactive: erlotinib -0.026 | [1] 0.017 | [2] 0.035 | [3] 0.023 | [4] -0.043 | [5] 0.005 | [6] -0.039 | [7] -0.047 | [8] -0.003 | IRAK-1-4 Inhibitor I -0.014 | ibrutinib -0.039 | [9] -0.023 | ralimetinib 0.031 | [10] 0.015 | [11] 0.036 | [12] 0.034 | [13] -0.069 | [14] -0.021 | [15] 0.007 | [16] -0.009

SYK (UniProt P43405)
inactive: erlotinib -0.004 | [1] -0.007 | [2] 0.017 | [3] 0.039 | [4] -0.033 | [5] 0.021 | [7] -0.013 | [8] -0.038 | IRAK-1-4 Inhibitor I 0.053 | ibrutinib -0.09 | [9] -0.041 | ralimetinib -0.025 | [10] -0.103 | [11] 0.051 | [12] -0.055 | [13] -0.114 | [14] -0.001 | [15] 0.027 | [16] -0.065

STN1 (UniProt Q9H668)
Chain of UniProt Q9H668 (Q9H668 whole entry, looked up): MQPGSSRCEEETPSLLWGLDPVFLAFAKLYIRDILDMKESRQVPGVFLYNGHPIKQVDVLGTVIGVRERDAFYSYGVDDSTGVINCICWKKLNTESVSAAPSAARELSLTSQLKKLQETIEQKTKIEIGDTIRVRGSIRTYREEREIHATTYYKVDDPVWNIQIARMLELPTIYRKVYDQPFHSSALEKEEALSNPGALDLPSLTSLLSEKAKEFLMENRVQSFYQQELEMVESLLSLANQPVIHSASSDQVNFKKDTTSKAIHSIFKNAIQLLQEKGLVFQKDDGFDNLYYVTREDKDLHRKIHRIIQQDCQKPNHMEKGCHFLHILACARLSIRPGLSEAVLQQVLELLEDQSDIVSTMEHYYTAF
inactive: erlotinib -0.126 | [1] 0.049 | [2] 0.142 | [3] 0.075 | [4] -0.098 | [5] 0.019 | [6] -0.061 | [7] -0.045 | [8] 0.043 | IRAK-1-4 Inhibitor I 0.034 | ibrutinib 0.133 | [9] -0.187 | ralimetinib 0.151 | [10] -0.071 | [11] -0.056 | [12] 0.106 | [14] -0.016 | [15] 0.051 | [16] 0.035

SLC40A1 (UniProt Q9NP59)
Chain of UniProt Q9NP59 (Q9NP59 whole entry, looked up): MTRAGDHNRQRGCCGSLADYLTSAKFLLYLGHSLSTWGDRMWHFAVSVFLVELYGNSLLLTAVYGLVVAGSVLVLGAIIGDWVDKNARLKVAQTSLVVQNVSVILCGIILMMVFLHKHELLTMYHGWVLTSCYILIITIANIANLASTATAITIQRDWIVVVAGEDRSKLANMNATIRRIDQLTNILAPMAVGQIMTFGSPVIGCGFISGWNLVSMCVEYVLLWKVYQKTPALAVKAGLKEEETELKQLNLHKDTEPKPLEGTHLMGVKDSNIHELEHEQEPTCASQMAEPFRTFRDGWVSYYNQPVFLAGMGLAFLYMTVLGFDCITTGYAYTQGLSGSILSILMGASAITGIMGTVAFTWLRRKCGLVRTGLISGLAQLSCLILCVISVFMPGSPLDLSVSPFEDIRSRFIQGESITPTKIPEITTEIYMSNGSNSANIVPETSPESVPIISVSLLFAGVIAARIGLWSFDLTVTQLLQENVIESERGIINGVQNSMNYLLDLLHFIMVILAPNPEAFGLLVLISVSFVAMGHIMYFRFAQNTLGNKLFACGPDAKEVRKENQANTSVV
inactive: erlotinib 0.188 | [1] -0.035 | [2] 0.233 | [3] 0.042 | [5] -0.052 | [6] -0.122 | [7] -0.015 | [8] 0.05 | IRAK-1-4 Inhibitor I 0.048 | [9] -0.028 | ralimetinib -0.037 | [10] -0.096 | [11] 0.042 | [12] -0.017 | [13] 0.049 | [14] -0.034 | [15] 0.041 | [16] -0.055

SURF2 (UniProt Q15527)
Chain of UniProt Q15527 (Q15527 whole entry, looked up): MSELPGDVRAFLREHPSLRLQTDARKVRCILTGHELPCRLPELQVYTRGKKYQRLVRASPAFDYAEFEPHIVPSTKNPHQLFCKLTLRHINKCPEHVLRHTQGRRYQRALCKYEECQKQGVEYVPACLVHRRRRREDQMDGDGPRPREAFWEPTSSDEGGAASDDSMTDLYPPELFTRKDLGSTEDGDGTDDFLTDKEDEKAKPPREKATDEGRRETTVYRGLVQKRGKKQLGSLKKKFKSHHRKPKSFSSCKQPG
inactive: [1] 0.087 | [3] -0.019 | [4] 0.02 | [5] -0.004 | [6] 0.022 | [7] 0.051 | [8] 0.074 | IRAK-1-4 Inhibitor I 0.035 | ibrutinib 0.001 | [9] -0.019 | ralimetinib -0.147 | [10] -0.038 | [12] 0.103 | [13] 0.018 | [14] 0.026 | [15] 0.031 | [16] -0.02

SNAPC2 (UniProt Q13487)
inactive: erlotinib 0.131 | [2] 0.022 | [4] -0.21 | [5] 0.087 | IRAK-1-4 Inhibitor I -0.166 | ibrutinib 0.092 | ralimetinib 0.002 | [10] -0.029 | [11] -0.032 | [12] -0.073 | [13] -0.071 | [14] -0.008 | [15] 0.011

TAOK2 (UniProt Q9UL54)
Chain of UniProt Q9UL54 (Q9UL54 whole entry, looked up): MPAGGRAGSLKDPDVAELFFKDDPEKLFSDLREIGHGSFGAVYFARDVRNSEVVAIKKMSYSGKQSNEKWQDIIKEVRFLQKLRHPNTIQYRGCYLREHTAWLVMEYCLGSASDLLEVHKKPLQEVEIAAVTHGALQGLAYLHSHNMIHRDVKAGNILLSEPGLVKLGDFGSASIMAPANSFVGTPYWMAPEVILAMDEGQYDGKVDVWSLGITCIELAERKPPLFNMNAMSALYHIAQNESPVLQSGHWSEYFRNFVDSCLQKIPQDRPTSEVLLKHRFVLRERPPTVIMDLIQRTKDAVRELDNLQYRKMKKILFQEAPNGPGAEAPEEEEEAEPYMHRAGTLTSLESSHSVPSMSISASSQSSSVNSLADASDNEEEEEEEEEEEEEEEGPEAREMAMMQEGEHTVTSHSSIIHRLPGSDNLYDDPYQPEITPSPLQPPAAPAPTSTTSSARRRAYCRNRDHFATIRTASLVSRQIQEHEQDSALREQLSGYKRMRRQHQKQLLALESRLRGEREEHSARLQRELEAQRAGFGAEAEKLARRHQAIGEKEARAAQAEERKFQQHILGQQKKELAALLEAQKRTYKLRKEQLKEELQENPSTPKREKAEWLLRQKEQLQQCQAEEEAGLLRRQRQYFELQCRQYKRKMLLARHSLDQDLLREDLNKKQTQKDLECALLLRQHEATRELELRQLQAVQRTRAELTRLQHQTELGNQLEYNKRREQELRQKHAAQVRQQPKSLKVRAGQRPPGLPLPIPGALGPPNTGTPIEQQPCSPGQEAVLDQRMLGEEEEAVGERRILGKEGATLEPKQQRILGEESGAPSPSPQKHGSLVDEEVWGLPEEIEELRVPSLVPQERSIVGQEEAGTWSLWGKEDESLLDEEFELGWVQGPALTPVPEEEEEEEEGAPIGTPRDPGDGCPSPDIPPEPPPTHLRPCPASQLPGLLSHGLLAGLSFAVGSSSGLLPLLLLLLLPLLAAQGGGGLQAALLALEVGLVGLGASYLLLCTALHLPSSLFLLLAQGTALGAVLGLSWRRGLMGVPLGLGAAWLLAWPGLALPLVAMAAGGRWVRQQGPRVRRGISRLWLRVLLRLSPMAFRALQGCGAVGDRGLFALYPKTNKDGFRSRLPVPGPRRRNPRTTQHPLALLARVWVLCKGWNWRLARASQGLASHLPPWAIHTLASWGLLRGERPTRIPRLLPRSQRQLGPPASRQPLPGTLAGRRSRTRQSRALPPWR
inactive: [1] 0.006 | [3] -0.034 | [4] 0.072 | [5] -0.031 | [7] 0.038 | [8] 0.058 | IRAK-1-4 Inhibitor I 0.072 | ibrutinib -0.009 | [9] 0.151 | ralimetinib -0.035 | [10] -0.033 | [12] -0.072 | [13] -0.053 | [14] -0.037 | [15] -0.044 | [16] 0.024
active: [6] 0.729

SMPD2 (UniProt O60906)
active: erlotinib -1.38
inactive: [2] -0.551 | [5] -0.112 | [7] -0.024 | [8] 0.022 | IRAK-1-4 Inhibitor I 0.065 | [9] 0.01 | ralimetinib -0.03 | [10] 0.067 | [11] 0.388 | [13] 0.077 | [15] -0.113 | [16] 0.058

SHB (UniProt Q15464)
inactive: erlotinib 0.003 | [2] 0.033 | [5] -0.014 | IRAK-1-4 Inhibitor I -0.067 | [9] -0.023 | ralimetinib 0.023 | [10] -0.025 | [11] -0.009 | [13] -0.01 | [14] 0.023 | [15] -0.012 | [16] 0.05
